Common to all, as to experiment: DAPPL (digital affinity profiling via proximity ligation, sequencing); 10 mM Tris-HCl pH 7.5, 50 mM NaCl, 1 mM DTT, 4% glycerol, room temperature, 30 min; GST-TFs on glutathione beads, 16-mer random dsDNA library, 0.1% formaldehyde crosslink after washing; high values mean tight binding
Settings in all cases: protein: recombinant; tags: N-terminal GST; dsDNA, one strand shown

In one assay the target is T1, ERF (Homo sapiens, UniProt P50548 1-548).
T1 sequence: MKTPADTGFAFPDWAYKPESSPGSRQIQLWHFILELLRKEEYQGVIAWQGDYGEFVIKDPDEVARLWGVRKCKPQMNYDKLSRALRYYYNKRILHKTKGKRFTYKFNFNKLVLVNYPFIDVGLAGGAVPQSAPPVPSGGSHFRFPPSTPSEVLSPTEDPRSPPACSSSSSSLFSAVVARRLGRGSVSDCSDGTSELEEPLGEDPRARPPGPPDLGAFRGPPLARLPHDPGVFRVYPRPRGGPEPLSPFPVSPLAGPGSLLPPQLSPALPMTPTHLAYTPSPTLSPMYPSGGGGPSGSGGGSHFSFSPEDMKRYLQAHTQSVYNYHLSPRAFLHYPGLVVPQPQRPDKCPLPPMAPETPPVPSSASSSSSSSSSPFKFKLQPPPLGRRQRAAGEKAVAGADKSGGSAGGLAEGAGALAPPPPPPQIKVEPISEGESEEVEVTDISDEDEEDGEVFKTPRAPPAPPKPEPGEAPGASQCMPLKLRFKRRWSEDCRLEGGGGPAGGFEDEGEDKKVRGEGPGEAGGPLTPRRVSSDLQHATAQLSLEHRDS
Summed up: (§1)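 Human transcription factors fused to GST were expressed in yeast, captured on glutathione beads, given DNA barcodes and pooled with a GST-only negative control. Pools were incubated with 200 nmole of a 16-mer random double-stranded DNA library in Tris/NaCl/DTT/glycerol buffer at room temperature for 30 min. They were then washed, crosslinked with 0.1% formaldehyde, proximity-ligated (BsaI/T4 ligase, 1 h, 37 °C), PCR-amplified and sequenced on an Illumina NextSeq500. Binding signal is each 6-mer's read frequency for a factor divided by its frequency for the GST control.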

The next assay concerns the target T2, ETV3L (Homo sapiens, UniProt Q6ZN32 1-361).
T2 sequence: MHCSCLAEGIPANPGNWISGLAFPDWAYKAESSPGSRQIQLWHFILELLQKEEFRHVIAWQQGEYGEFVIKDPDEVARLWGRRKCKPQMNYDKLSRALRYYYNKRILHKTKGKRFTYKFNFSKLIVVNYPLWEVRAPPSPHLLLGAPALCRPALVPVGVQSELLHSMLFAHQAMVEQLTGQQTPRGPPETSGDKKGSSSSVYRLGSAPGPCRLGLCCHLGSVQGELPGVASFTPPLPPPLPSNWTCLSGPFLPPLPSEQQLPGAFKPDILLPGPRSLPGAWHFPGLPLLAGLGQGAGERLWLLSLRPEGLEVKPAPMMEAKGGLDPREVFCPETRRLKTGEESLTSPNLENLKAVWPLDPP
Summed up: as §1

Another assay addresses T3, ETS2 (Homo sapiens, UniProt P15036 1-469).
T3 sequence: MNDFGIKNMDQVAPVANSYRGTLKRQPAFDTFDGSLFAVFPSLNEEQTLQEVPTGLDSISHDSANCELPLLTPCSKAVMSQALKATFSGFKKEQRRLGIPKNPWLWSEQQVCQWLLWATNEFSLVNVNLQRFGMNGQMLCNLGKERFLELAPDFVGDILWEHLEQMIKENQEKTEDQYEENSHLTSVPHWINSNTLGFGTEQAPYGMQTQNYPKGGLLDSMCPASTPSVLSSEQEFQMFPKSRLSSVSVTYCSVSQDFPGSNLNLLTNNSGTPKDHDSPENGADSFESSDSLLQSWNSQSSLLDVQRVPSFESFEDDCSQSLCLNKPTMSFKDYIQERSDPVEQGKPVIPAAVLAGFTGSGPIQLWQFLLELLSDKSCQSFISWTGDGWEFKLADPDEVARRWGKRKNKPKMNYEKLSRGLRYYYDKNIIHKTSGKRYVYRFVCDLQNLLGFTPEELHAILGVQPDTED
Summed up: as §1

A further assay deals with T4, SPDEF (Homo sapiens, UniProt O95238 1-335).
T4 sequence: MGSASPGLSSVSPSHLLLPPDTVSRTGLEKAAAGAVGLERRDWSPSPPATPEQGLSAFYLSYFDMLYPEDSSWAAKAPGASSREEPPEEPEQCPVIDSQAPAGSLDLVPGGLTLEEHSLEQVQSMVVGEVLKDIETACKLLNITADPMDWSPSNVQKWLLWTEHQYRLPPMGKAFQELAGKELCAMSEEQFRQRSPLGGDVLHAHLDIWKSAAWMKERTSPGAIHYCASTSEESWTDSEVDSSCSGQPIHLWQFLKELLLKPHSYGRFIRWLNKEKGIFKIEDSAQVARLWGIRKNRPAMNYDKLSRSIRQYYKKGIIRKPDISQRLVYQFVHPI
In outline:
as §1

For a further assay, the target named is T5, ETV7 (Homo sapiens, UniProt Q9Y603 1-341).
T5 sequence: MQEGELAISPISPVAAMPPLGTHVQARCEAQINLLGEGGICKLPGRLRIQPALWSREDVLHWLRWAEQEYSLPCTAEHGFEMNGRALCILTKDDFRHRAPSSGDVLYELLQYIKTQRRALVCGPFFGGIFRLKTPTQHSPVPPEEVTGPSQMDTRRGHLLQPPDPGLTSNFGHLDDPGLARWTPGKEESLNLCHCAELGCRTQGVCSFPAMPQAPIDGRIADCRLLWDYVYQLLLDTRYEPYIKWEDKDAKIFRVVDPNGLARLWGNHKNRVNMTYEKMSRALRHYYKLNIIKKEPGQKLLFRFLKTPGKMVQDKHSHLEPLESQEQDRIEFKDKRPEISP
Summed up: as §1

A further assay deals with T6, ELF5 (Homo sapiens, UniProt Q9UKW6-2 1-255).
T6 sequence: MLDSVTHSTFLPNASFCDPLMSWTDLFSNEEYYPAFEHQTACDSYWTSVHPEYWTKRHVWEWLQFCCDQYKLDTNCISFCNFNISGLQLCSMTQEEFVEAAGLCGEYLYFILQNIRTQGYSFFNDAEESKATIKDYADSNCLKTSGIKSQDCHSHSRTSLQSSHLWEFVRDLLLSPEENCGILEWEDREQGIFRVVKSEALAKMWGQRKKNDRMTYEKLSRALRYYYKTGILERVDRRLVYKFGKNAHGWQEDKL
In outline: as §1

The target of another assay is T7, ETV3 (Homo sapiens, UniProt P41162-2 1-143).
T7 sequence: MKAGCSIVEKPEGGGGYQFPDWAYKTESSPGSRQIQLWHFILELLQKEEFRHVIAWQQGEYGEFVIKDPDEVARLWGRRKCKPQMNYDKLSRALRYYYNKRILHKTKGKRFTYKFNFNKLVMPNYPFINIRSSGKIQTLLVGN
Summed up: as §1

The target in a further assay is ETV6 (Homo sapiens, UniProt P41212 1-452). In outline:
as §1

Sequence of ETV6 (P41212 whole entry): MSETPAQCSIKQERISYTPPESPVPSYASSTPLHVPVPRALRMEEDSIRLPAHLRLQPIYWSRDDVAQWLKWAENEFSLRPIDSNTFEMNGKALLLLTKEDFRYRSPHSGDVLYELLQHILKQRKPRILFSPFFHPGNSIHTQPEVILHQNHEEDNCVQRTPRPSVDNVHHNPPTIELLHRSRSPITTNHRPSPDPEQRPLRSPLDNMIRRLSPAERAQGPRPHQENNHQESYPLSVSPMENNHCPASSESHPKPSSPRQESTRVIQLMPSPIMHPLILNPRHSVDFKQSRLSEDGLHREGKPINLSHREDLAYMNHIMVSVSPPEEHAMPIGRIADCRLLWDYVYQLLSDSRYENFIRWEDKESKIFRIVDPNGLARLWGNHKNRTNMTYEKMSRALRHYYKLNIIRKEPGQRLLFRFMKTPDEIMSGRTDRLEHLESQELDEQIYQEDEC

In the case of AAGTGT, the binding signal in the assay with ERF was 1.24 fold enrichment (6-mer frequency, TF over GST control); with ETV3L, 1.2 fold enrichment (6-mer frequency, TF over GST control); with ETS2 it was 1.38 fold enrichment (6-mer frequency, TF over GST control); with SPDEF it was 1.32 fold enrichment (6-mer frequency, TF over GST control); with ETV7, 1.42 fold enrichment (6-mer frequency, TF over GST control); with ELF5 it was 1.43 fold enrichment (6-mer frequency, TF over GST control). For the same sequence, the binding signal was 1.23 fold enrichment (6-mer frequency, TF over GST control) in the assay with ETV3 and 1.35 fold enrichment (6-mer frequency, TF over GST control) in the assay with ETV6.

Take TTGCTC: the binding signal with ERF is 1.44 fold enrichment (6-mer frequency, TF over GST control); with ETV3L, 1.28 fold enrichment (6-mer frequency, TF over GST control); in the assay with ETS2 it was 1.33 fold enrichment (6-mer frequency, TF over GST control); in the assay with SPDEF, 1.2 fold enrichment (6-mer frequency, TF over GST control); in the assay with ETV7, 1.59 fold enrichment (6-mer frequency, TF over GST control); with ELF5, 1.18 fold enrichment (6-mer frequency, TF over GST control). Moreover, the binding signal was 1.2 fold enrichment (6-mer frequency, TF over GST control) with ETV3 and 1.22 fold enrichment (6-mer frequency, TF over GST control) in the assay with ETV6.

For TGGAAT, the binding signal is 1.22 fold enrichment (6-mer frequency, TF over GST control) with ERF; 1.3 fold enrichment (6-mer frequency, TF over GST control) with ETV3L; 1.3 fold enrichment (6-mer frequency, TF over GST control) in the assay with ETS2; 1.28 fold enrichment (6-mer frequency, TF over GST control) with SPDEF; 1.27 fold enrichment (6-mer frequency, TF over GST control) in the assay with ETV7; 1.18 fold enrichment (6-mer frequency, TF over GST control) in the assay with ELF5. Further, the binding signal with ETV3 was 1.24 fold enrichment (6-mer frequency, TF over GST control); with ETV6, 1.15 fold enrichment (6-mer frequency, TF over GST control).

Take CGCACT: the binding signal with ERF is 1.21 fold enrichment (6-mer frequency, TF over GST control); with ETV3L, 1.29 fold enrichment (6-mer frequency, TF over GST control); in the assay with ETS2, 1.18 fold enrichment (6-mer frequency, TF over GST control); with SPDEF it was 1.1 fold enrichment (6-mer frequency, TF over GST control); in the assay with ETV7, 1.27 fold enrichment (6-mer frequency, TF over GST control); with ELF5 it was 1.23 fold enrichment (6-mer frequency, TF over GST control). In addition, the binding signal with ETV3 was 1.39 fold enrichment (6-mer frequency, TF over GST control); with ETV6, 1.25 fold enrichment (6-mer frequency, TF over GST control).

With AGTATC, the binding signal was 1.12 fold enrichment (6-mer frequency, TF over GST control) in the assay with ERF; 1.09 fold enrichment (6-mer frequency, TF over GST control) with ETV3L; 1.18 fold enrichment (6-mer frequency, TF over GST control) with ETS2; 1.14 fold enrichment (6-mer frequency, TF over GST control) with SPDEF; 1.13 fold enrichment (6-mer frequency, TF over GST control) with ETV7; 1.23 fold enrichment (6-mer frequency, TF over GST control) in the assay with ELF5. The binding signal with ETV3 was 1.13 fold enrichment (6-mer frequency, TF over GST control); with ETV6, 1.19 fold enrichment (6-mer frequency, TF over GST control).

As to CTGATC, the binding signal was 1.52 fold enrichment (6-mer frequency, TF over GST control) with ERF; 1.36 fold enrichment (6-mer frequency, TF over GST control) in the assay with ETV3L; 1.42 fold enrichment (6-mer frequency, TF over GST control) with ETS2; 1.33 fold enrichment (6-mer frequency, TF over GST control) in the assay with SPDEF; 1.35 fold enrichment (6-mer frequency, TF over GST control) with ETV7; 1.32 fold enrichment (6-mer frequency, TF over GST control) with ELF5. Besides, the binding signal was 1.36 fold enrichment (6-mer frequency, TF over GST control) with ETV3 and 1.23 fold enrichment (6-mer frequency, TF over GST control) with ETV6.

Consider TTTGGG, for which the binding signal is 1.39 fold enrichment (6-mer frequency, TF over GST control) with ERF; 1.46 fold enrichment (6-mer frequency, TF over GST control) with ETV3L; 1.3 fold enrichment (6-mer frequency, TF over GST control) in the assay with ETS2; 1.25 fold enrichment (6-mer frequency, TF over GST control) in the assay with SPDEF; 1.29 fold enrichment (6-mer frequency, TF over GST control) with ETV7; 1.26 fold enrichment (6-mer frequency, TF over GST control) with ELF5. For the same sequence, the binding signal is 1.32 fold enrichment (6-mer frequency, TF over GST control) with ETV3 and 1.3 fold enrichment (6-mer frequency, TF over GST control) in the assay with ETV6.
